Among the data in PubChem BioAssay are growth inhibition, inhibition and outcome values, retold here.

SMILES strings stand for the structures. A number with no mark means an inactive call. For some of these results: Entries with a potency or affinity are not part of this list. Calls of active or inactive are those of the source. Unless noted, no rule for the calls is given here.

The nature of experiment [1]: antimalarial activity against Dd2 strain (AID 2302;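 active = growth inhibition above 50% at the single 2 µM test dose, taken to imply half-maximal potency below 2 µM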;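 also: 0% = DMSO untreated growth and 100% = chloroquine plus artemisinin killed control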). Particulars: P. falciparum Dd2 in RBCs, LDH growth readout, 72 h; at 2 µM; active compounds read high.
Experiment [2] in a line: HepG2 cytotoxicity, primary screen, cytotoxicity control for P. falciparum antimalarial project, cell-based, ATP luminescence (AID 2303;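 active = inhibition above 50%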;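 also: 0% = DMSO wells and 100% = digitonin-killed cells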). Particulars: HepG2 viability, 24-48 h, at 10 µM, active compounds read high.
Experiment [3] deals with L-lactate dehydrogenase (Plasmodium falciparum (isolate CDC / Honduras)) (UniProt Q27743). Description: PfLDH activity inhibition – cell lysate, 3D7 strain, counter-screen for P. falciparum growth inhibition project (AID 2304).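 Also: 0% = vehicle and 100% = reference inhibitor.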 Particulars: P. falciparum 3D7 crude extract, LDH APAD/NBT absorbance; at 2 µM; active compounds read high. (In general: Counterscreens check selectivity or assay interference.)

A short description of experiment [4]: inhibition of 3D7 malaria parasite growth – strain 3D7 (AID 2306).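 Also: 0% = DMSO wells and 100% = chloroquine plus artemisinin control wells.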 Particulars: P. falciparum 3D7 erythrocytic growth, LDH absorbance, 72 h; at 2 µM; active compounds read high.
For experiment [5], the target named is Calcium-dependent protein kinase 1 (Plasmodium falciparum (isolate 3D7)) (UniProt P62344). The experiment in a line: PfCDPK1 kinase inhibitors, biochemical, TCAMS library (AID 1159585; cut-off not given, nearly all actives have IC50 up to about 0.98 µM;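 also: inhibitors leave more ATP so luminescence rises with inhibition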). Particulars: recombinant PfCDPK1, Kinase-Glo ATP depletion luminescence. A general note: Kinase-Glo measures the ATP left after a reaction by luminescence.
The target in experiment [6] is Plasmodium falciparum protein kinase 6 (PK6, PF3D7_1337100) (UniProt Q8IDW1). The experiment in a line: PfPK6 kinase inhibitors, biochemical, TCAMS library (AID 1159586). Particulars: recombinant PfPK6, Kinase-Glo ATP depletion luminescence.
For experiment [7], the target named is Protein kinase 7 (PK7), Plasmodium falciparum 3D7 (PF3D7_0213400) (UniProt Q7YTF7). Description: inhibition of Plasmodium PK7 catalytic activity – biochemical, TCAMS antimalarial set, Kinase-Glo luminescence (AID 1159587). Particulars: recombinant PfPK7, Kinase-Glo ATP depletion luminescence.
The target in experiment [8] is Calcium-dependent protein kinase 4 (Plasmodium falciparum (isolate 3D7)) (UniProt Q8IBS5). Description: PfCDPK4 kinase inhibitors, biochemical, TCAMS library (AID 1159588; cut-off not given, nearly all actives have IC50 up to about 0.91 µM). Particulars: recombinant PfCDPK4, Kinase-Glo ATP depletion luminescence.

A word on the inhibition: it is the relative decrease from the control value, in per cent.

Chain of Plasmodium falciparum protein kinase 6 (PK6, PF3D7_1337100) (Q8IDW1 1-305): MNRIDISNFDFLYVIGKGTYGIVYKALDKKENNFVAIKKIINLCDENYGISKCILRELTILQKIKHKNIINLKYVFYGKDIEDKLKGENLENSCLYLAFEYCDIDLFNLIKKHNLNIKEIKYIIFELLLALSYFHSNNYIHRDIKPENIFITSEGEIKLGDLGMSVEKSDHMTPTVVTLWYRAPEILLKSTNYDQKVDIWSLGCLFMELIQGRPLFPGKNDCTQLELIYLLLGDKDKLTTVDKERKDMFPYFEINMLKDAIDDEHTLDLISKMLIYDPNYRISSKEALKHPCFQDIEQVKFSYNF
Chain of Protein kinase 7 (PK7), Plasmodium falciparum 3D7 (PF3D7_0213400) (Q7YTF7 1-343): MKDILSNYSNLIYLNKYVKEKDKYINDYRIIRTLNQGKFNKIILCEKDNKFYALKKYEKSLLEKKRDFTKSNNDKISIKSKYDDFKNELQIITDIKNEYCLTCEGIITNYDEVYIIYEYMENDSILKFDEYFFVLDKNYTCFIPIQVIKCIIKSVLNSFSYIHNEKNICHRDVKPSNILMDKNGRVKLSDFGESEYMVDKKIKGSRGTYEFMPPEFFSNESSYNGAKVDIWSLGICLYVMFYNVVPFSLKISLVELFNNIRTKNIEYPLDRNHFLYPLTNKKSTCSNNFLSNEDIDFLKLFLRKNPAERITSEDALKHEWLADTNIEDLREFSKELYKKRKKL
Chain of L-lactate dehydrogenase (Plasmodium falciparum (isolate CDC / Honduras)) (Q27743 whole entry, looked up): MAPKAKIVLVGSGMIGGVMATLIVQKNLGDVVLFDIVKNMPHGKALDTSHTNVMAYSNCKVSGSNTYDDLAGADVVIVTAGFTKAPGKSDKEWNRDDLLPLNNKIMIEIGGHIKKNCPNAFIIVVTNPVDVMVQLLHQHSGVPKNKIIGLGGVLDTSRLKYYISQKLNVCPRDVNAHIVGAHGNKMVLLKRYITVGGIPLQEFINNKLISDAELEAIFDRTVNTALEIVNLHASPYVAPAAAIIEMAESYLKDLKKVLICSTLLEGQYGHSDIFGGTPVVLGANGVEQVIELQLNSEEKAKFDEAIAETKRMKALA
Chain of Calcium-dependent protein kinase 4 (Plasmodium falciparum (isolate 3D7)) (Q8IBS5 whole entry, looked up): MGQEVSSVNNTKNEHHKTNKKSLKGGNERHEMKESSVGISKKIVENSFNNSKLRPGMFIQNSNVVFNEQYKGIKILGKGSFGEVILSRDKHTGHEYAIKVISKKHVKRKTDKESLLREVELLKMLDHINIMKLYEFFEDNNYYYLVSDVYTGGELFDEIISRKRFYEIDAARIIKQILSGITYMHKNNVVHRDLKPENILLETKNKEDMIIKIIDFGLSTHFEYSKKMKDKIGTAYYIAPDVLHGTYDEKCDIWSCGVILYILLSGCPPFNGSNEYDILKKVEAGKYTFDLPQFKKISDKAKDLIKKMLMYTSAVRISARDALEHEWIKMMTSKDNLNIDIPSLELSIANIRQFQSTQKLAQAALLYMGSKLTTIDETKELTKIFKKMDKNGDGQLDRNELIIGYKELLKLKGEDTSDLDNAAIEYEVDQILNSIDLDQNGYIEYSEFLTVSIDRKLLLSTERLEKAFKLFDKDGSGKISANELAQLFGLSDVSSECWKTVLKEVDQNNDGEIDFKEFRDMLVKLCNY
Chain of Calcium-dependent protein kinase 1 (Plasmodium falciparum (isolate 3D7)) (P62344 whole entry, looked up): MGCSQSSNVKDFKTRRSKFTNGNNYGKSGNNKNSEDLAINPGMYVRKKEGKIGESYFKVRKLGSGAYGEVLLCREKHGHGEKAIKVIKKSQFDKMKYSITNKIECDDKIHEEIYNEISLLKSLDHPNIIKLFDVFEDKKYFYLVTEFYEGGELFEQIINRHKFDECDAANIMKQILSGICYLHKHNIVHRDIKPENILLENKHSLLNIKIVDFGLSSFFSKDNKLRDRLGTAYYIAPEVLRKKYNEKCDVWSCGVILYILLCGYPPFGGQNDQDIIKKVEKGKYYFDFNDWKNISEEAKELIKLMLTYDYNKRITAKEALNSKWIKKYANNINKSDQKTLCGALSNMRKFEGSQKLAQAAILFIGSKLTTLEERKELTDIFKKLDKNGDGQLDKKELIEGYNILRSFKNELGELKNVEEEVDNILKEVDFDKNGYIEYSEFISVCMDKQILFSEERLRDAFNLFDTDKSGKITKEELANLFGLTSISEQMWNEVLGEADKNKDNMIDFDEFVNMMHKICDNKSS

For the molecule `COc1ccc(CNCc2cccc(-c3cccc(-c4nc5ccc(C(F)(F)F)cc5[nH]4)c3)c2)cc1`, the growth inhibition in experiment [1] is 91% (active); in experiment [4], 100% (active). Moreover, the inhibition in experiment [2] is 40%; in experiment [3] it was 4%. In addition, the outcome in experiment [5], in experiment [6], in experiment [7] and in experiment [8] was inactive.
On to `CC[C@H]1CN(CCCn2c3ccccc3c3ccccc32)[C@@H](CC)CN1`, for which the growth inhibition was -3% in experiment [1] and 89% (active) in experiment [4]. Besides, the inhibition in experiment [2] was 69% (active); in experiment [3], -6%. In addition, the result in experiment [5], in experiment [6], in experiment [7] and in experiment [8] was inactive.
On to `COc1cccc(NC(=O)NCCNc2ccnc(Nc3ccc(F)cc3)n2)c1`, for which the growth inhibition in experiment [1] is 1%; in experiment [4], 94% (active). The inhibition is 18% in experiment [2] and 4% in experiment [3]. The result in experiment [5], in experiment [6], in experiment [7] and in experiment [8] was inactive.
Take `O=C(Nc1cccc(-c2nc3ccccc3[nH]2)c1)c1cccc(NC(=O)c2ccco2)c1`: the growth inhibition in experiment [1] was 45%; in experiment [4] it was 91% (active). The inhibition is 9% in experiment [2] and 0% in experiment [3]. Besides, the result in experiment [5], in experiment [6], in experiment [7] and in experiment [8] was inactive.
`CCN1CCN(c2ccc(NC(=O)c3cc4c(C)nn(-c5ccccc5)c4s3)cc2C)CC1`: the growth inhibition in experiment [1] was 81% (active); in experiment [4] it was 101% (active). Further, the inhibition in experiment [2] is 32%; in experiment [3] it was 5%. The outcome in experiment [5], in experiment [6], in experiment [7] and in experiment [8] was inactive.
As for `COC(=O)c1ccc(N2CCN(CCCCNC(=O)c3ccc(NC(=O)c4ccc(Cl)cc4)cc3)CC2)c(OC)c1`, the growth inhibition in experiment [1] was 1%; in experiment [4] it was 82% (active). The figures for the inhibition in experiment [2] and in experiment [3] were 11% and 3%, respectively. The result in experiment [5], in experiment [6], in experiment [7] and in experiment [8] was inactive.
`CCCc1cc(Cc2cnc(N)nc2N)cc(OC)c1OC`: the growth inhibition in experiment [1] is 4%; in experiment [4] it was 87% (active). The figures for the inhibition in experiment [2] and in experiment [3] were 2% and 6%, respectively. The result in experiment [5], in experiment [6], in experiment [7] and in experiment [8] was inactive.
Take `OC(c1cc(C(F)(F)F)nc2c(F)cccc12)C1CCCCN1` (stereo not given): the growth inhibition in experiment [1] is 74% (active); in experiment [4] it was 98% (active). The inhibition was -4% in experiment [2] and -2% in experiment [3]. Moreover, the outcome in experiment [5], in experiment [6], in experiment [7] and in experiment [8] was inactive.
`O=C(Nc1ccc(Oc2ccccc2)cc1)N(Cc1ccc(-c2cccc(CN3CCNCC3)c2)cc1)C1CCN(Cc2ccccc2)CC1`: the results for the growth inhibition in experiment [1] and in experiment [4] were 53% (active) and 93% (active), respectively. Also, the inhibition was 10% in experiment [2] and -1% in experiment [3]. Further, the result in experiment [5], in experiment [6], in experiment [7] and in experiment [8] was inactive.
Take `COc1ccc(CN(C)CCCc2ccc(NC(=O)c3cccc4c(=O)c5cccc(F)c5[nH]c34)cc2)cc1OC`: the growth inhibition in experiment [1] was 94% (active); in experiment [4], 100% (active). The inhibition in experiment [2] is 100% (active); in experiment [3], 0%. Further, the result in experiment [5], in experiment [6], in experiment [7] and in experiment [8] was inactive.
As for `CCCCCCCN1CC[C@@H](CCCc2ccnc3ccc(OCCC4CCNCC4)cc23)[C@@H](CC)C1`, the growth inhibition is 100% (active) in experiment [1] and 104% (active) in experiment [4]. Also, the values for the inhibition in experiment [2] and in experiment [3] were 94% (active) and -4%, respectively. In addition, the result in experiment [5], in experiment [6], in experiment [7] and in experiment [8] was inactive.
`C=CCn1c(Sc2ccc(C#N)c([N+](=O)[O-])c2)nnc1-c1ccc(Cl)cc1`: the growth inhibition in experiment [1] is 85% (active); in experiment [4], 97% (active). Also, the inhibition in experiment [2] was 13%; in experiment [3], 3%. Besides, the outcome in experiment [5], in experiment [6], in experiment [7] and in experiment [8] was inactive.
Regarding `CCC[C@@H](/C=N/N(C)C(=O)OC(C)(C)C)NC(=O)[C@H](CC(C)C)NC(=O)c1cc2cccc(OC)c2o1`, the growth inhibition in experiment [1] is 61% (active); in experiment [4], 88% (active). Besides, the inhibition in experiment [2] was 5%; in experiment [3], 6%. For the same molecule, the outcome in experiment [5], in experiment [6], in experiment [7] and in experiment [8] was inactive.
Turning to `Cc1cccc2[nH]c(-c3cccc(-c4ccc(NC(=O)COC(C)C)cc4)c3)nc12`, the growth inhibition in experiment [1] was 11%; in experiment [4] it was 82% (active). The inhibition in experiment [2] is -4%; in experiment [3], 7%. Also, the result in experiment [5], in experiment [6], in experiment [7] and in experiment [8] was inactive.
With `COc1ccc2nccc(NN=Cc3ccccc3Cl)c2c1`, the figures for the growth inhibition in experiment [1] and in experiment [4] were 99% (active) and 100% (active), respectively. The results for the inhibition in experiment [2] and in experiment [3] were 29% and -4%, respectively. Moreover, the outcome in experiment [5], in experiment [6], in experiment [7] and in experiment [8] was inactive.
Take `COc1c(I)cc(Cc2cnc(N)nc2N)cc1I`: the results for the growth inhibition in experiment [1] and in experiment [4] were 0% and 91% (active), respectively. Moreover, the inhibition in experiment [2] was 5%; in experiment [3], -8%. Also, the outcome in experiment [5], in experiment [6], in experiment [7] and in experiment [8] was inactive.
For the molecule `OC1CCCN(Cc2ccc(-c3ccc(-c4nc5ccc(F)cc5[nH]4)s3)cc2)C1` (stereo not given), the growth inhibition in experiment [1] is 99% (active); in experiment [4], 100% (active). Moreover, the inhibition in experiment [2] was 40%; in experiment [3], -5%. Besides, the result in experiment [5], in experiment [6], in experiment [7] and in experiment [8] was inactive.
For the molecule `CC(=NNC(=S)Nc1ccccc1Cl)c1ccccn1`, the growth inhibition is 99% (active) in experiment [1] and 100% (active) in experiment [4]. For the same molecule, the inhibition in experiment [2] was 69% (active); in experiment [3], 6%. The result in experiment [5], in experiment [6], in experiment [7] and in experiment [8] was inactive.
As for `CN(Cc1ccc(-c2ccc(C(F)(F)F)cc2)cc1)C(=O)Cn1c(CCc2cccc(F)c2F)nc(=O)c2ccc(N3CCN(CCN4CCCCC4)CC3)nc21`, the growth inhibition is 100% (active) in experiment [1] and 101% (active) in experiment [4]. Moreover, the inhibition in experiment [2] is 100% (active); in experiment [3], 5%. For the same molecule, the result in experiment [5], in experiment [6], in experiment [7] and in experiment [8] was inactive.
With `CCN(CC)CCOC(=O)c1ccc(NC(=O)c2cn(-c3ccccc3)nc2-c2cccs2)cc1`, the growth inhibition in experiment [1] was 59% (active); in experiment [4], 100% (active). The figures for the inhibition in experiment [2] and in experiment [3] were 25% and 3%, respectively. Further, the outcome in experiment [5], in experiment [6], in experiment [7] and in experiment [8] was inactive.
